Only some compounds are listed: those with a hit (about 3.7% of all), similar ones and a draw of the others.
BoNT-A LC inh2 – blocks Botulinum neurotoxin A light chain protease | multiplex microsphere protease substrate cleavage, flow cytometry | inhibition, % at 10 µM | 0.17% of 360,000 active; note: plate controls were buffer without enzyme for full effect and enzyme alone for no effect
MazF activator – activators of E. coli MazEF toxin-antitoxin RNase; activation, % at 20 µM; AID 504720; FAM/BHQ RNA-DNA oligo cleavage fluorescence, 5 h; P0AE70; 0.32% of 350,000 active; in the data active = activation above about 50%
Target sequence (P0AE70 whole entry, looked up): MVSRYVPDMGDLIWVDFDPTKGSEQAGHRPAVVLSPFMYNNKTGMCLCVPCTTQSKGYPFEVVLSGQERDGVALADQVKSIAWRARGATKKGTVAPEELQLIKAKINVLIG
Anthrax LF prot – inhibitors of Bacillus anthracis lethal factor protease. P15917. multiplex microsphere protease cleavage assay, LF. inhibition, % at 10 µM. 0.12% of 360,000 active. AID 588501; note: plate controls were buffer without enzyme for full effect and enzyme alone for no effect
BoNT-F LC inh – inhibitors of Botulinum neurotoxin F light chain protease | inhibition, % at 10 µM | AID 588497 | 0.22% of 360,000 active | Multiplex microsphere protease cleavage assay, flow cytometry; in the data active = inhibition above about 35%, passing the limit was not always enough; inconclusive = no clear call, values can overlap the other calls; note: plate controls were buffer without enzyme for full effect and enzyme alone for no effect
Autofluor counter – compound fluorescence in toxin protease inhibitor counterscreen; compound autofluorescence counterscreen, microsphere flow cytometry; hits give high values; fluorescence intensity (concentration not given with the values); 3.1% of 360,000 active; AID 624483; in the data active = fluorescence intensity above about 16000; inconclusive = no clear call, values can overlap the other calls
An asterisk follows results filed as active; ? = inconclusive; . = no result shown. Cut-off read from the data, not from the text of the source, unless noted: active = inhibition above about 30%; inconclusive = no clear call, values can overlap the other calls; inactive = below that.

SMILES | BoNT-A LC inh2 | MazF activator | Anthrax LF prot | BoNT-F LC inh | Autofluor counter
C=CCN(CC(=O)NCc1ccccc1)C(=O)c1csnn1 | -1.9 | -0.7 | 0.5 | -1.0 | 24034*
CCCc1c(-c2ccccc2Br)ncn1Cc1ccccc1OC | -0.5 | . | -1.5 | -5.5 | 6390
Cc1c(Cl)cccc1NC(=S)C(=C([O-])c1ccc(Cl)s1)[n+]1ccccc1 | 2.5 | 12.2 | -10.3 | -17.4 | 3597
Cc1c(C)c2cc(Cl)c(O)c(CN3CCCC(C)C3)c2oc1=O (stereo not given) | -0.4 | 0.4 | -4.3 | 1.6 | 22975*
Cc1ccc(C)c(NC(=O)CSc2nnc([C@@H](N)Cc3c[nH]c4ccccc34)o2)c1 | -4.3 | 2.6 | -3.2 | -12.3 | 24677*
Cc1ncoc1C(=O)Nc1cccc(Cl)c1C | -3.5 | -0.2 | -0.8 | -1.6 | 23395*
CCC(Sc1nc2cc(OC)c(OC)cc2c(=O)n1Cc1ccco1)C(=O)NCCOC (stereo not given) | -2.0 | 0.2 | -15.9 | -18.6 | 9697
Fc1ccc(CNn2cnnc2SCc2ccc(F)cc2)cc1 | 0.9 | 4.8 | 14.3 | 0.9 | 6004
Cc1ccc2ccccc2c1C(O)c1ncc(-c2ccc(Cl)cc2)[nH]1 (stereo not given) | -0.2 | . | 2.6 | -8.9 | 2940
Cc1ccccc1C(=O)NNC1=NCCC1 | -1.3 | 6.4 | 0.3 | -0.7 | 17045*
COC(=O)c1ccccc1S(=O)(=O)N(CCCO)Cc1cc2c(C)ccc(C)c2[nH]c1=O | -0.6 | 5.3 | -5.8 | 2.5 | 22748*
CCOc1ccc(NC(=O)Cn2cc(C(=O)c3ccco3)c3ccccc32)cc1 | 14.1 | -2.2 | -14.1 | 10.7 | 16382*
COCCNC(=O)C1(C)CCCN(C(=O)c2ccccc2OC(F)(F)F)C1 (stereo not given) | 0.1 | . | -8.6 | 7.1 | 3813
CCCCOCCCNC(=O)C[C@@H]1C[C@@]2(C(=O)OCC)CCC=C2N(Cc2ccccc2)C1=O | 0.5 | . | 0.6 | -1.6 | 6023
Cc1cccc(NC(=O)C2CCCN(C(=O)NC3CCCCC3)C2)c1C (stereo not given) | 0.4 | 3.4 | -0.8 | -1.2 | 22986*
COc1ccc(NC(=O)c2cc(S(=O)(=O)N3CCOCC3)ccc2C)cc1S(=O)(=O)N1CCCCC1 | 0.0 | 6.7 | 2.4 | 2.9 | 3883
O=C(NCc1ccc2c(c1)OCO2)C1CC(=O)N(CCc2ccc(Cl)cc2)C1 (stereo not given) | -2.6 | 1.9 | -4.3 | -0.6 | 5517
Cc1ccc(C)n1-c1nc(=S)[nH][nH]1 | -0.8 | 0.2 | -0.9 | -0.6 | 16597*
FC(F)(F)c1cc(C(F)(F)F)c2ccc(N3CCN(c4ccc(Cl)cc4)CC3)nc2n1 | 3.1 | 14.3 | -1.9 | 3.8 | 21584*
Cc1ccc([C@@H]2CC(=O)[C@@H]3CN(S(=O)(=O)c4ccc(C)cc4)[C@H](c4ccccc4)C[C@@H]3N2S(=O)(=O)c2ccc(C)cc2)cc1 | -0.7 | . | -3.6 | -6.3 | 5389
CCC(=O)Nc1ccc(C(=O)CSc2nnc(-c3ccc(O)cc3)n2CC2CCCO2)cc1OC (stereo not given) | 2.2 | 2.1 | -2.6 | 1.6 | 20195*
O=C1CCC[C@H]2c3[nH]c4ccccc4c3CCN12 | 0.1 | -6.8 | -1.9 | -3.2 | 5411
O=C(NCCCn1ccnc1)c1sc2cccc(F)c2c1Cl | 4.9 | 4.4 | 4.8 | 3.7 | 21856*
Cc1cc(C)c2c(CN3CCN(Cc4ccccc4)CC3)cc(=O)oc2c1 | -0.4 | 0.1 | -3.6 | -4.8 | 3435
Cc1ccc(OCCC(=O)OCC(=O)N2CCN(S(=O)(=O)c3ccc(C)cc3)CC2)cc1 | -82.8 | -0.1 | -19.5 | -127.2 | 26716*
SMILES | BoNT-A LC inh2 | MazF activator | Anthrax LF prot | BoNT-F LC inh | Autofluor counter
COCCCn1c(C)nnc1-c1cnn(-c2ccccc2)c1N | -0.9 | 5.2 | -3.0 | -0.7 | 4032
c1ccc(-n2nnnc2Sc2n[nH]c(-c3ccncc3)n2)cc1 | -3.4 | -0.1 | -2.3 | -5.6 | 24881*
COC(=O)c1cc(OC)c(OC)cc1NC(=O)Nc1ccccc1OC | 0.7 | 8.0 | -2.5 | -1.3 | 23051*
CC(C)=CCN1CCN(Cc2cc(C(C)C)n[nH]2)CC1CCO (stereo not given) | 1.0 | 1.2 | -2.0 | -1.3 | 4363
COc1cnc(-c2ccccn2)nc1Oc1ccc(Cl)c2ccccc12 | -3.9 | -7.1 | -1.9 | -7.6 | 17538*
Cc1nnc(NC(=O)CCSc2ccccc2)s1 | -0.1 | -2.0 | 0.9 | -0.8 | 16606*
CCc1nc(N)c(C#N)c(-c2cccnc2)c1C | 7.2 | 3.2 | -10.6 | 11.1 | 17121*
O=C(c1cc(-c2cccs2)on1)N1CCN(c2ccccc2)CC1 | -0.6 | 4.0 | 2.4 | -2.2 | 8264
Cc1c(F)cccc1NS(=O)(=O)c1ccc(OCCNS(C)(=O)=O)cc1 | 0.7 | 1.3 | 2.8 | 2.5 | 3585
O=[N+]([O-])c1cc(F)c(N2CCCCC2)cc1N1CCOCC1 | 0.3 | 2.7 | -3.9 | -5.3 | 9474
CCc1ccc[n+](-c2nc3ccccc3nc2C(=C=[N-])C#N)c1 | -0.7 | 577.6* | -4.6 | 7.6 | 4887

Screening results (PubChem)
